Only some compounds are listed: those with a hit (about 2.5% of all), similar ones and a draw of the others.
rCAG RNA binder: binders of r(CAG) RNA repeats, primary screen, biochemical, fluorescence. r(CAG) RNA repeat, TO-PRO-1 dye displacement fluorescence. inhibition, % at 3 µM. 370,000 compounds, 1.3% hits;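 active means inhibition above the plate cutoff, the mean of all test compounds on that plate plus 3 SD, cut at about 35% in these data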;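 further: 0% = DMSO alone and 100% = 100 µM mitoxantrone as full dye displacement; higher means more dye released from RNA so lower well fluorescence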
PG9 binder: binders of HIV-1 gp120 antibody PG9, primary screen, biochemical, TR-FRET | 360,000 compounds, 0.43% hits | HIV-1 gp120 / PG9 antibody interaction | inhibition, % at 6.7 µM | TR-FRET gp120-PG9 antibody binding; in the data active means inhibition above about 8.5%
Exocytosis inh: LAMP-1 surface exposure blockers, TALL-104 cells – cell-based, flow cytometry, MLPCN library, primary screen. TALL-104 LAMP-1 surface exposure; cells stimulated with thapsigargin and PMA. AID 651702, 2012. inhibition, % at 10 µM. 360,000 compounds, 0.66% hits;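 active means inhibition above about 55%, limit read from the data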
ABCB6 inh MLPCN: ABCB6 transporter inhibitors, primary screen, K562-ABCB6 cells, flow cytometry, MLPCN library. ATP-binding cassette sub-family B member 6 (Homo sapiens), Q9NP58. K562-ABCB6 porphyrin accumulation, 1 h; active compounds read low. fluorescence ratio to DMSO, % at 10 µM. 360,000 compounds, 0.19% hits. AID 602162, 2011;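 active means fluorescence ratio to DMSO below 75%, the collection mean minus 3 SD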;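 further: signal is porphyrin accumulated inside mitochondria; 100% equals median channel fluorescence of DMSO control wells; lower ratio means ABCB6 inhibition with less porphyrin fluorescence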
Target sequence (Q9NP58 whole entry, looked up): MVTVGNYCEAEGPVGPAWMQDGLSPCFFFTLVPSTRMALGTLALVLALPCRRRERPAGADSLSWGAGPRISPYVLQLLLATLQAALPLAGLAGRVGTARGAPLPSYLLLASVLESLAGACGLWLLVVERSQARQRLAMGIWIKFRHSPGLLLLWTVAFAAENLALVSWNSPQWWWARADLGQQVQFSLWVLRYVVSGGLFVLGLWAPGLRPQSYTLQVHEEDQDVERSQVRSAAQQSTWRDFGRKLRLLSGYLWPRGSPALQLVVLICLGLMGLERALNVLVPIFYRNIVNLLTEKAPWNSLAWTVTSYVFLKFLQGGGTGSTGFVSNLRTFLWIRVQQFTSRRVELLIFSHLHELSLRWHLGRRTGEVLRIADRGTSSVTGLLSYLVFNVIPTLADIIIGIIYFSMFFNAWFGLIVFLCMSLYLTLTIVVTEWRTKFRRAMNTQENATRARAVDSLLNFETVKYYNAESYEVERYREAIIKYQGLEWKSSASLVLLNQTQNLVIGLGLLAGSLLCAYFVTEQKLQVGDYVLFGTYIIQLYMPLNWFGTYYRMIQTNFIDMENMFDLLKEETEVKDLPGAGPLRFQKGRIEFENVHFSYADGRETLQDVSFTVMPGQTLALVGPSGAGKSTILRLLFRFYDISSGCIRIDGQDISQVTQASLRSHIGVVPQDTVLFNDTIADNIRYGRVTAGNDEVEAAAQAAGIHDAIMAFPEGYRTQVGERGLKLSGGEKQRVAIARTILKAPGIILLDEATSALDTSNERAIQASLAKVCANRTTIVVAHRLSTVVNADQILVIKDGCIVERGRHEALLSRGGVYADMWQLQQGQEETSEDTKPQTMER
rCAG bind conf: small molecules binding CAG repeat RNA – biochemical, fluorescence, confirmation; 4,300 compounds, 70% hits; inhibition, % at 3 µM; shares compounds with rCAG RNA binder; r(CAG) RNA repeat, TO-PRO-1 dye displacement fluorescence;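 active means inhibition above a per-plate cutoff, the mean inhibition of sample wells plus 3 SD, cut at about 35% in these data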;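 further: loss of TO-PRO-1 fluorescence as compound displaces dye from 1x1 AA loop RNA; 0% = DMSO only wells and 100% = 100 µM mitoxantrone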
dCAG dye counter: displacement of TO-PRO-1 from CAG DNA duplex, counter-screen for rCAG RNA repeat binder project, biochemical, fluorescence, TO-PRO-1 dye, d(CAG) DNA oligo; 4,300 compounds, 94% hits; AID 652068, 2013; inhibition, % at 3 µM; d(CAG) DNA oligo TO-PRO-1 dye displacement; shares compounds with rCAG RNA binder;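 active means inhibition above its plate's cutoff, the mean test-well inhibition plus 3 SD, cut at about 4.8% in these data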;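 further: 0% = DNA dye mix with DMSO and 100% = 100 µM mitoxantrone; hits displace the dye from DNA and so lower well fluorescence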
DNA CAG DR: inhibitors of DNA CAG/GTC TO-PRO-1 complex, dose response, counter-screen for rCAG RNA repeat binder project, biochemical, fluorescence, TO-PRO-1 dye; shares compounds with rCAG RNA binder; DNA CAG/GTC duplex TO-PRO-1 dye displacement fluorescence; IC50, µM; 250 compounds, 20% hits; AID 686960, 2013; in the data active means IC50 below about 10 µM
* marks the source's active call; other numbers are inactive results; x = no result shown.

SMILES	rCAG RNA binder	PG9 binder	Exocytosis inh	ABCB6 inh MLPCN	rCAG bind conf	dCAG dye counter	others
CC1=C(C(=O)N2CCCCCC2)CC(CC(=O)NCCCCc2ccccc2)C(=O)N1Cc1ccccc1 (stereo unspecified)	1.1	-2.0	6.4	93.0	x	x
CCCCCCCCN1C(=O)[C@H](CC(=O)N2CCN(C(=O)OCC)CC2)C[C@@]2(C(=O)OC)CCCCC=C12	3.8	-2.0	4.6	96.0	x	x
Clc1ccc(-c2nc3ccc(Br)cn3c2Cc2cccc(Cl)c2)cc1	37.6*	4.7	-0.9	94.0	32.5	9.2*
COc1cccc(/C=C/C(=O)c2ccc(NS(=O)(=O)c3ccc(C)cc3)cc2)c1	35.4*	-0.5	-1.2	93.0	62.0*	20.8*
CC1(C)CC(=O)N(CC(=O)N2CCN(c3cccc(C(F)(F)F)c3)CC2)c2ccccc2S1(=O)=O	3.0	x	x	x	x	x
CSc1nc(SCCO)c2sc3nc(-c4ccco4)c4c(c3c2n1)CC(C)(C)OC4	39.1*	0.9	3.0	108.0	38.6*	19.8*
N#CC1=C(S)N(c2ccccc2)C(c2ccc(-c3cc(Cl)ccc3Cl)o2)NC1=O (stereo unspecified)	58.7*	2.0	6.0	110.0	54.8*	18.4*	DNA CAG DR=5.5*
Cc1cc(/C=N/Nc2ccc([N+](=O)[O-])cn2)c(C)n1-c1ccc(C(=O)O)cc1	42.3*	-8.4	-1.4	112.0	32.2	9.4*
COc1cccc2sc(Nc3nnc(-c4ccccc4Cl)o3)nc12	45.8*	1.5	6.8	98.0	44.1*	14.3*
O=C(Nc1ccccc1)c1cccc(C(F)(F)F)c1	0.2	-0.4	-0.4	100.0	x	x
O=C(CN1C(=O)/C(=C/c2ccc(C(F)(F)F)cc2)Sc2ccccc21)NCCCN1CCOCC1	-7.0	0.2	5.9	99.0	x	x
S=c1[nH]nc(-c2cc(-c3ccccc3)n[nH]2)n1/N=C/c1cccs1	35.5*	0.9	8.9	104.0	39.2*	10.3*
COc1ccccc1NS(=O)(=O)c1cccc(-n2c(O)c(C=Nc3ccccc3C(=O)O)c3ccccc3c2=O)c1	91.0*	1.3	1.8	90.0	90.7*	72.5*
C/C(=N\NC(=O)c1cc2ccccc2cc1O)c1ccc2c(c1)OCO2	29.3	-1.1	-4.9	111.0	x	x
O=C(Nc1cnccc1C(F)(F)F)NC1CCCCC1	-2.4	2.0	-1.0	99.0	x	x
Nc1ncnc(Oc2ccccc2F)c1[N+](=O)[O-]	-3.1	-2.8	7.2	102.0	x	x
N#C/C(=C(/O)CN1CCCC1)c1nc(-c2ccccc2)cs1	5.5	-0.1	0.9	99.0	x	x
CCOC(=O)C1=C(O)/C(=C/c2ccc(OCC(=O)O)c(OC)c2)SC1=Nc1ccc(OC)cc1	51.7*	-4.3	7.3	117.0	65.3*	20.4*
Cc1ccc(NC(=S)NNC(=O)CSc2nnc(SCc3cccc4ccccc34)s2)cc1	51.6*	x	x	x	51.2*	20.2*
C#CCN1C(=O)S/C(=C\c2ccc(-c3ccc(C(=O)O)cc3C)o2)C1=O	47.7*	-3.9	0.8	100.0	42.7*	15.9*
CCOC(=O)C(C)/C(C)=N/NC(=O)c1cc2ccccc2cc1O (stereo unspecified)	43.7*	0.1	-6.5	96.0	12.6	6.7*
O=c1oc2ccccc2c2nccnc12	0.2	-1.1	6.3	97.0	x	x
COc1ccc(NS(=O)(=O)c2cccc(C(=O)NCC(c3cccs3)N3CCOCC3)c2)cc1 (stereo unspecified)	5.5	-0.1	-2.6	95.0	x	x
